Experimental data taken from PubChem BioAssay (NCI).
The panel holds about 83,000 compounds, 20% with a hit somewhere; the sample as a whole holds those more often.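 For each line, cells grew in 96-well plates with the test compound present at a single concentration for 48 hours.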 Activity calls are given as the source filed them. Rule for the calls: active = growth percent below 10; inactive = the rest.

Key:
Experiment in all cases: NCI-60 one-dose screen, 48 h (100 = growth as untreated, 0 = no growth, -100 = all killed)
Conditions in all cases: 10 µM unless noted
[1] = tested on: BT-549 breast
[2] = tested on: MDA-MB-435 melanoma
[3] = tested on: SW-620 colon
[4] = tested on: MCF7 breast
[5] = tested on: HCT-116 colon
[6] = tested on: HCC-2998 colon
[7] = tested on: KM12 colon

Measured: growth

Cc1ccc(S(=O)(=O)OC2COCOC2C(OS(=O)(=O)c2ccc(C)cc2)C2OCOCC2OS(=O)(=O)c2ccc(C)cc2)cc1 (stereo not given)
inactive: [1] 98.2% | [2] 108% | [3] 108% | [4] 103% | [5] 105% | [6] 113% | [7] 107%

CCN(Cc1ccccc1)c1ccc(SC#N)cc1
inactive: [1] 71.5% | [2] 98.6% | [3] 83.8% | [4] 75.3% | [5] 43.7% | [6] 94.1% | [7] 41.3%

CN(C)c1nc(N)c(N=O)c(N)n1
inactive: [1] 115% | [2] 110% | [3] 108% | [4] 102% | [5] 105% | [6] 113% | [7] 108%

Nc1c(C(=O)Nc2cccc(Cl)c2Cl)sc2nc3c(cc12)C(=O)CCC3
inactive: [1] 95.3% | [2] 20.6% | [3] 64% | [4] 86.7% | [5] 93% | [6] 77.8% | [7] 67.5%

Cc1cc(Nc2nc(-c3ccncc3)nc3ccccc23)n[nH]1
inactive: [1] 82.7% | [2] 40.3% | [3] 78.3% | [4] 40.2% | [5] 39.3% | [6] 72% | [7] 18.8%

c1ccc(CCn2nnc3c(Nc4ccc(N5CCOCC5)cc4)ncnc32)cc1
inactive: [2] 23.8% | [3] 62.8% | [4] 89.1% | [5] 54% | [6] 105% | [7] 53.2%

FC(F)(F)c1cccc(-n2nnc3cnc(Nc4ccc(N5CCCCC5)cc4)nc32)c1
active: [5] 4.87%
inactive: [2] 37.5% | [3] 35.7% | [4] 71.2% | [6] 88.3% | [7] 65.8%

CCN(CC)S(=O)(=O)c1ccc2[nH]c(=O)cc(C(=O)Nc3ccc(OC)cc3OC)c2c1
inactive: [1] 136% | [2] 108% | [3] 108% | [4] 99.6% | [5] 97.3% | [6] 75.3% | [7] 110%

COc1cc(C2C=C(C)N=C3SC=C(C)N32)cc(OC)c1OC (stereo not given)
active: [1] -49.9% | [2] -33.3% | [3] -44.5% | [4] -14.8% | [5] -67.5% | [7] -77%

C#CCN1C(=O)/C(=c2\sc3n(c2=O)C2C(NN=3)N(CC)C(=O)N2CC)c2ccccc21 (stereo not given)
inactive: [1] 39.7% | [3] 24.3% | [4] 23.3% | [7] 14.1%
active: [2] -63.2% | [5] 4.43%

O=c1cc(C2NCCc3c2[nH]c2ccccc32)c2c(ccc3ccccc32)o1 (stereo not given)
inactive: [1] 82% | [2] 81.7% | [3] 59.6% | [4] 81.8% | [5] 42% | [6] 78.1% | [7] 63.5%

CCCCCCCCCCCCCCCCCCOc1cccc(CCOP(=O)(O)OCC[N+](C)(C)C)c1
inactive: [1] 92.5% | [2] 93.6% | [3] 94.3% | [4] 88.8% | [5] 70% | [6] 82.5% | [7] 50.1%

COc1cccc2cc(-c3cc4ccccc4[nH]3)c(=NC(=O)c3ccc(Cl)cc3)oc12
active: [3] 7.3%
inactive: [1] 62.7% | [2] 33.1% | [4] 73.5% | [5] 26.9% | [6] 75.7% | [7] 33.9%

O=C(Nc1ccccc1)OCC1OCOC(COC(=O)Nc2ccccc2)C1OC(=O)Nc1ccccc1 (stereo not given)
inactive: [1] 93.5% | [2] 11.2% | [4] 16.5% | [6] 36.9% | [7] 51.2%
active: [3] 8.17% | [5] -51.6%

COc1ccc(OC)c(/C=C2\Oc3cc(OCCN4CCCC4)ccc3C2=O)c1
inactive: [1] 95.7% | [2] 97% | [3] 81.4% | [4] 88.1% | [5] 69% | [7] 85.4%

C=C1C(=O)O[C@H]2[C@H]1CC/C(COC(=O)NCc1ccc(OC)cc1)=C\CC[C@@]1(C)O[C@@H]21
inactive: [1] 29.7% | [2] 46.9% | [4] 15.2% | [6] 83.5% | [7] 73.8%
active: [5] -48.7%

C/C1=C\CCC2(C)OC2CC2CCC(C)(O)C(CC1)C2(C)C (stereo not given)
inactive: [1] 49.8% | [2] 110% | [3] 97.1% | [4] 102% | [5] 98.6% | [7] 108%

CN=S(=O)(NC(=O)c1ccc(Cl)cc1Cl)c1ccc(Br)s1 (stereo not given)
inactive: [1] 103% | [2] 97.6% | [3] 98.8% | [4] 101% | [5] 102% | [6] 111% | [7] 110%

COc1cc(OC)c(C(=O)/C=C/c2cccc(C#N)c2)c(OC)c1
inactive: [4] 15% | [6] 14.4%
active: [1] -3.25% | [2] 7.3% | [5] 2.91% | [7] 6.41%

Nc1nc(-c2cc3ccccc3o2)cc(=O)c(=O)[nH]1
inactive: [1] 106% | [2] 105% | [4] 91% | [5] 110% | [7] 105%
